Screens (PubChem)
S2 tox – viability counter-screen for ATXN expression inhibitors; S2 cells (HEK-293 line with an ATXN2-luciferase reporter) viability, CellTiter-Fluor protease fluorescence, 24 h; AID 651635; actives 0.49% (n = 400,000); Potency, µM (titrated, usually from 56.7 µM), most hits filed as cytotoxic; also: nearly all actives have a fitted effect of over 40% in size
Integrin act MD – integrin-mediated muscular dystrophy alleviation activation. actives 0.064% (n = 350,000). Potency, µM (series often up to 38.3 µM), actives largely listed as activators. alpha7betagal myoblasts, beta-gal FDG fluorescence, 48 h. AID 624291; also: nearly all actives have a fitted effect of over 60% in size
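alpha7betagal+/- myoblasts (passage 13, 250/well) treated 48 h at 37C with compounds at 1:260 dilution of DMSO stock. Lysed, then beta-galactosidase activity read as FDG fluorescence (ex 480/em 540) after 30 min, with pre-read for autofluorescence.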
ATXN2 expr inh – ATXN2 expression inhibition. AID 1745845. actives 0.72% (n = 360,000). Potency, µM (series often up to 57 µM), usual class: inhibitors. HEK-293 ATXN2-luciferase reporter, luminescence, 24 h; also: nearly all actives have a fitted effect of over 55% in size
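ATXN2-luciferase reporter cells (luciferase flanked by upstream and downstream ATXN2 gene portions) were treated 24 h at 37 °C with compounds at up to 57 uM. SteadyGlo luminescence gave expression; GF-AFC fluorescence gave viability.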
D3 antag – D3 dopamine receptor (human) antagonism; P35462; D3R cells, DiscoveRx beta-arrestin luminescence, antagonist mode; hits give low values; actives 2.5% (n = 360,000); AID 652054; max response, negative = inhibition, %; in the data active = max response below about -50%; inconclusive = no clear call, values can overlap the other calls
Target sequence (P35462 whole entry, looked up): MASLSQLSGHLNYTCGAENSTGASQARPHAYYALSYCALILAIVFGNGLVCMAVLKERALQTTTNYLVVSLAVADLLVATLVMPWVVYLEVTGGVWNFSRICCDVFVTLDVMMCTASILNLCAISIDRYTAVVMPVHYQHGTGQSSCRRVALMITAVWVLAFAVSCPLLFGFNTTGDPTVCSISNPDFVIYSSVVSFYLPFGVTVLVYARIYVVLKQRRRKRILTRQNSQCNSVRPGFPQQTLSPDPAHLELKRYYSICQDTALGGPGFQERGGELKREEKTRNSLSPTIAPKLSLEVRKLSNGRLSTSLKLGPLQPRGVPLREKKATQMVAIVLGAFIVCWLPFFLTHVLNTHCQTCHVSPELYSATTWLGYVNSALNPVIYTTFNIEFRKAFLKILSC
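Cells plated overnight at 1500 cells/well, then exposed to library compounds with dopamine controls for 90 minutes at 37 degrees C. DiscoveRx reagent added for 30–60 minutes at room temperature; luminescence read, quantitative HTS format.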
IL1B secr inh – inhibitors of inflammasome signaling (IL-1 beta secretion) | THP-1 LPS/ATP IL-1B secretion, AlphaLISA, 16 h; hits give low values | activity change, % at 57.5 µM | actives 4.7% (n = 360,000) | AID 743279; in the data active = activity change below about -50%; inconclusive = mostly about -30% to -49%
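THP-1 cells pretreated 1 hr with compounds (up to 57.5 uM final), then stimulated with LPS (250 ng/mL final) plus ATP (1.25 mM final); secreted IL-1B measured by AlphaLISA after 16 hr, decreased signal indicating inhibition.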
DRD3 agonist – activates the human D3 dopamine receptor. P35462. D3R DiscoveRx beta-arrestin cells, luminescence, 90 min. max activation, %. actives 0.58% (n = 410,000). AID 652048; in the data active = max activation above about 30%
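Cells at 1500/well, incubated overnight, then treated with pinned compounds (dopamine as control) for 90 min at 37 degrees C. DiscoveRx reagent added for 30 - 60 minutes at room temperature; luminescence read.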
Large screens that a line does not name were inactive. Most compounds without a hit are left out; they make up all but 7% or so of the library. Unless noted, calls follow the shape of the dose curve; as a rule, active = well fitted curve in the direction sought with a large enough effect; inconclusive = small, poorly fitted or top-dose-only effect, or another doubt; inactive = no such curve, though single readings can be large; an effect the other way counts as inactive or inconclusive.

NS(=O)(=O)c1ccc(NC(=O)COC(=O)c2cnc(Cl)c(Cl)c2)cc1	IL1B secr inh -75.0
Cc1nn(-c2ccccc2)c2sc(C(=O)Nc3ccccc3Br)cc12	none (no result: Integrin act MD, D3 antag, IL1B secr inh)
CCC(=O)Nc1ccc2nc(SCC(=O)N3CCCC3)sc2c1	none
COc1cccc(-c2csc(N3CCN(C(=O)Nc4ccccc4Cl)CC3)n2)c1	none (no result: ATXN2 expr inh)
CC(C)(C)c1ccccc1OCCOCCNCc1ccccc1	S2 tox inconclusive, D3 antag -77.7, IL1B secr inh -57.4
CCn1c2ccccc2c2cc(C3C(C#N)=C(N)Oc4n[nH]c(COC)c43)ccc21 (stereo not drawn)	ATXN2 expr inh 2.51µM, IL1B secr inh inconclusive
O=[N+]([O-])c1cc(S(=O)(=O)N2CCOCC2)ccc1NS(=O)(=O)c1ccccc1	IL1B secr inh -83
Cc1ccc(NC(=O)CCn2c(=O)c3cccn3c3ccccc32)cc1Cl	none (no result: S2 tox, Integrin act MD, ATXN2 expr inh, D3 antag, IL1B secr inh)
COc1ccc(C(=O)C2CCCN(Cc3cn(C)nc3-c3ccccc3)C2)cc1F (stereo not drawn)	none (no result: ATXN2 expr inh)
CCC(=O)NC(=S)Nc1ccc(NC(=O)c2ccc(Br)o2)cc1	Integrin act MD inconclusive, IL1B secr inh -54.3 (no result: ATXN2 expr inh)
Cc1ccc(C)c(N2CCN(C(=O)c3ccc4nc(-c5ccco5)c(-c5ccco5)nc4c3)CC2)c1	IL1B secr inh inconclusive, DRD3 agonist 34
O=C(N[C@H]1CCC(=O)N(CCSc2ccc(Br)cc2)CC1)OCc1ccccc1	S2 tox 28µM, ATXN2 expr inh inconclusive
COc1cc(OC)cc(-c2c(C#Cc3ccsc3)c3cc(-c4ccc(OC)nc4)ccc3n2C)c1	none
CC(C)Cc1cc(CN2CCCC(CO)(Cc3cccc(Cl)c3)C2)[nH]n1 (stereo not drawn)	S2 tox inconclusive, ATXN2 expr inh inconclusive, D3 antag -67.0, IL1B secr inh inconclusive
CC(CN1CCN(C)CC1)OC(=O)c1ccccc1Cl (stereo not drawn)	D3 antag -52.2
CCOC(=O)c1ccc(Cl)c(NC(=O)c2ccc(-c3ccccc3)cc2)c1	S2 tox inconclusive, ATXN2 expr inh inconclusive
CC1CCN(C(=O)CCS(=O)(=O)c2cc3c(cc2Cl)NC(=O)CO3)CC1	none
O=C1C(=O)C(c2ccccc2)C(=O)C1c1ccccc1 (stereo not drawn)	DRD3 agonist 86.6
Cc1ccc(/C=C2\C(=O)ON=C2c2ccccc2)o1	none
CCc1cc(=O)oc2cc(C)cc(OC(C)C(=O)NCC(O)c3ccccc3)c12 (stereo not drawn)	none
CC1CC(C)CN(C(=O)Cn2ncc3c([nH]c4ccccc43)c2=O)C1 (stereo not drawn)	none
COc1ccc2cc3cc(C(=O)NC4CC4)sc3nc2c1	none
CC(OC(=O)Cc1n[nH]c(=O)c2ccccc12)C(=O)N(C)c1ccccc1 (stereo not drawn)	none (no result: ATXN2 expr inh)
COc1ccccc1NC(=O)N(C)C[C@@H]1OCc2cn(nn2)CCCC(=O)N([C@@H](C)CO)C[C@H]1C	none
Cn1c(NCC2CCCCC2)nc2cc(-c3ccsc3)sc2c1=O	D3 antag -51 (no result: Integrin act MD)
Cc1cc(C)c(S(=O)(=O)Nc2cnc3ccccc3c2)c(C)c1	IL1B secr inh -73
CCOC(=O)C1CCCN(Cc2cc(Br)ccc2OC)C1 (stereo not drawn)	D3 antag -60
COCCN1CCN(Cc2nc(C3(c4ccc(C)cc4)CCCC3)no2)CC1	D3 antag -53.9
CCCC[C@@H]1CNCCN1CCc1cccc2ccccc12	ATXN2 expr inh inconclusive, D3 antag -53, IL1B secr inh inconclusive
CCOc1ccc(C(=O)CCC(=O)Nc2ccc(C)cn2)cc1	none
CC(C)C(NC(=O)c1ccc(C(C)(C)C)cc1)C(=O)Nc1cccc(S(N)(=O)=O)c1 (stereo not drawn)	IL1B secr inh -52.0
Cc1cc(C)nc(SCCCNCc2c(F)cccc2Cl)n1	none
CN(Cc1ccccc1)C(NC(=O)c1ccccc1)C(Cl)(Cl)Cl (stereo not drawn)	ATXN2 expr inh inconclusive
CCc1ccc2nc(N(CCCN(C)C)C(=O)c3ccc(S(=O)(=O)N4CCc5ccccc5C4)cc3)sc2c1	S2 tox inconclusive, ATXN2 expr inh inconclusive, IL1B secr inh -84
CC(=O)Nc1ccc(S(=O)(=O)N2CCc3ccccc3C2CC(=O)O)cc1 (stereo not drawn)	none
COc1ccc(N=Cc2sc(O)c3ccccc23)cc1	D3 antag inconclusive, IL1B secr inh -83.4
CCCCNc1c(-c2ccc(OC)c(SC3CCCCC3)c2)nc2cnccn12	ATXN2 expr inh inconclusive, IL1B secr inh -70.2, DRD3 agonist 44.8 (no result: S2 tox)
CCn1ccnc1CN1CCCC(C(=O)c2ccc3cc(OC)ccc3c2)C1 (stereo not drawn)	ATXN2 expr inh inconclusive, D3 antag inconclusive, IL1B secr inh -96
COc1ccc(N2CCN(C(=O)c3oc4c(c3C)C(=O)CCC4)CC2)cc1	none
CCN(CC)c1ccc(CNc2ccc3c(c2)ncn3CC)cc1	S2 tox inconclusive, IL1B secr inh -96.0
Cc1cccc2nc(CSc3nc4[nH]ncc4c(=O)n3-c3ccccc3Cl)cc(=O)n12	S2 tox inconclusive
CC(C)C(=O)Nc1nnc(S(=O)(=O)N2CCCc3ccccc32)s1	none
O=C(COc1ccc(/C=N/NC(=O)c2cc3ccccc3o2)cc1Br)Nc1ccccc1	S2 tox 10µM, ATXN2 expr inh inconclusive, IL1B secr inh -117
CCOc1cc(/C=N\Nc2nc(Nc3ccccc3)nc(N3CCOCC3)n2)ccc1OC(=O)c1ccco1	none
O=C(O)c1ccc(/C=C(\c2nc3ccccc3[nH]2)c2nc3ccccc3s2)cc1	IL1B secr inh -70
COc1ccccc1-c1c(C)nn2c(N3CCCCCC3)cc(C)nc12	S2 tox inconclusive, ATXN2 expr inh inconclusive, IL1B secr inh -77.2
O=C(Oc1cccc(C(=S)N2CCOCC2)c1)c1ccc([N+](=O)[O-])cc1[N+](=O)[O-]	D3 antag -50.8, IL1B secr inh inconclusive
O=C(NNc1cccc(Cl)n1)C1CC1	none
CC(C)(C)c1ccc(/C=C(\c2nc3ccccc3[nH]2)S(=O)(=O)c2ccccc2)cc1	S2 tox 20µM, ATXN2 expr inh 16µM, D3 antag -66, IL1B secr inh -96
CCCCN(CCCC)S(=O)(=O)c1ccc(NC(=O)c2cccs2)cc1	IL1B secr inh -85
COc1cccc(Nc2nc3ccccc3c(=O)[nH]2)c1	S2 tox inconclusive
COC(=O)c1cc(OC)c(OC)cc1N1C(=O)CC(C)(C)CC1=O	none
Cc1oc(-c2ccccc2Cl)nc1Cn1cccc1C1=NC(c2ccccc2)CO1 (stereo not drawn)	none
O=C(NCc1ccccc1)C(C1CC1)n1c(Cc2cc(F)cc(F)c2)nc2ccccc21 (stereo not drawn)	none (no result: S2 tox, Integrin act MD, ATXN2 expr inh)
O=[N+]([O-])c1cc(S(=O)(=O)N2CCCC2)ccc1OCCOc1ccccc1	IL1B secr inh inconclusive
